# JMJD2A Tudor: blocks the human JMJD2A Tudor domain; O75164; AlphaScreen JMJD2A-Tudor / H3K4me3 peptide binding; 390,000 tested, 4.4% active; Potency, µM (doses to about 114 µM), most hits filed as inhibitors; also: nearly all actives have a fitted effect of over 50% in size
# PLK1 PBD block: PLK1 (human) polo-box domain binding inhibition; P53350; Plk1 PBD binding of FITC phosphopeptide, fluorescence polarization; Potency, µM, actives largely listed as inhibitors; 360,000 tested, 2.8% active; also: series mostly up to about 57 µM; nearly all actives have a fitted effect of over 65% in size
# Target sequence (P53350 whole entry, looked up, the tested form may be a part): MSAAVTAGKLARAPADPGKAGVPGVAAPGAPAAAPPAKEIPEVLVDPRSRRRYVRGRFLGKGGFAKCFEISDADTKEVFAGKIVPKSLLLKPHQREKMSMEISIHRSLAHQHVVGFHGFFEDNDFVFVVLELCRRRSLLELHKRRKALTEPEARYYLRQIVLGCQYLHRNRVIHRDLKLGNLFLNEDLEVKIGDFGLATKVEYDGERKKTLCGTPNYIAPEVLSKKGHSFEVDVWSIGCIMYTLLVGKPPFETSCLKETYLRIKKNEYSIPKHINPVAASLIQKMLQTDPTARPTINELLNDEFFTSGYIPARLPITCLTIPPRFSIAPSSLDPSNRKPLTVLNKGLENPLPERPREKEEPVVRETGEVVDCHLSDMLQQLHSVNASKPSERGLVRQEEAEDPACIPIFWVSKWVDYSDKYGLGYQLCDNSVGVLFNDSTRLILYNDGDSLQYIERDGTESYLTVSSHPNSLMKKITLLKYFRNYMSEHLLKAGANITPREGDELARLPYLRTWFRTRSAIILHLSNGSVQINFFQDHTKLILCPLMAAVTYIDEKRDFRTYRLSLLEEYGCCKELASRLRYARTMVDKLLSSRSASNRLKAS
# VDR inh: blocks the human vitamin D receptor. P11473. VDR-SRC2-3 peptide fluorescence polarization, 2 h. Potency, µM, usual class: inhibitors. 400,000 tested, 0.93% active
#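 Signal is fluorescence polarization, reporting how far test compounds block the interaction of VDR with the SRC2-3 coregulator peptide after a 2 h room-temperature incubation.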
# L3MBTL1 inh: blocks human L3MBTL1; AlphaScreen L3MBTL1–H3K9me1 peptide binding; Potency, µM (top dose mostly 57.1 µM), most hits filed as inhibitors; 230,000 tested, 0.66% active; AID 485360; also: nearly all actives have a fitted effect of over 60% in size
#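 Displacement of a biotinylated histone H3(1-15) peptide monomethylated at Lys9 (75 nM) from L3MBTL1 (50 nM) was measured by AlphaScreen after a 30 min room-temperature compound incubation; cefsulodin titration served as intraplate control.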
# HP1b chromo inh: HP1-beta chromodomain-methylated histone interaction inhibition; P83916; AlphaScreen HP1-beta / biotin-H3K9me3 peptide binding; Potency, µM (titrated, usually from 114 µM), usual class: inhibitors; 390,000 tested, 0.56% active; AID 540317; also: nearly all actives have a fitted effect of over 70% in size
#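 AlphaScreen: HP1-beta (50 nM) preformed 30 min with biotin-H3(1-18)K9me3 peptide (50 nM) in PBS pH 7.4, 0.01% Tween-20. Compound added for 30 min at RT, then streptavidin donor/nickel chelate acceptor beads (10 ug/mL) for 30 min.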
# BAZ2B block: blocks human BAZ2B. AlphaScreen BAZ2B-H3K14Ac peptide displacement. 360,000 tested, 4.4% active. Potency, µM (top dose mostly 114 µM), usual class: inhibitors; also: nearly all actives have a fitted effect of over 60% in size
#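 Inhibition is scored as reduced AlphaScreen emission. The BAZ2B/b-H3(5-23)K14Ac complex (50 nM each) in PBS pH 7.4, 0.01% Tween-20 meets compound (up to 110 uM) for 30 min at RT before bead addition.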
# A number is an active result; – = inactive; ? = inconclusive; · = no result given; [ ] = another dose, or the depositor's remark. Only some compounds are listed: those with a hit (about 6.9% of all), similar ones and a draw of the others. Calls follow the shape of the dose curve; as a rule, active = well fitted curve in the direction sought with a large enough effect; inconclusive = small, poorly fitted or top-dose-only effect, or another doubt; inactive = no such curve, though single readings can be large; an effect the other way counts as inactive or inconclusive.
SMILES,JMJD2A Tudor,PLK1 PBD block,VDR inh,L3MBTL1 inh,HP1b chromo inh,BAZ2B block
COc1ccc(C2CC(=O)Oc3c(C(CCN4CCOCC4)c4cc(OC)c(OC)c(OC)c4)c(OC)cc(OC)c32)cc1 (stereo not drawn),?,–,–,·,–,–
CCc1ccc(-n2nc(CO)c(C(=O)NCCc3ccccc3)n2)cc1,–,·,–,·,–,–
COc1ccc(C(=O)Nc2nnc(SCc3cc(=O)c4cccc(F)c4[nH]3)s2)cc1,–,·,–,·,–,–
Cc1ccc2nc(-c3ccc(Cl)c(NC(=O)c4ccc5c(c4)OCCO5)c3)oc2c1,–,·,–,·,–,–
CCCN(CCC)S(=O)(=O)c1ccc(C(=O)N2CCn3c4c(c5cc(C)ccc53)CCCC42)cc1 (stereo not drawn),–,·,–,·,–,–
CCOc1ccc(/C(O)=C2\C(=O)C(=O)N(CCOCCO)C2c2ccccc2OC)cc1 (stereo not drawn),18µM,–,–,–,–,–
O=C(CSc1nc2ccccc2s1)N/N=C/c1ccc(C(=O)O)cc1,–,–,–,–,–,–
COc1ccc(CCNC(=O)C(=O)Nc2nccs2)cc1OC,79µM,–,–,–,–,–
CCOC(=O)Cc1ccc(NC(=O)c2ccc(C(C)(C)C)cc2)cc1,?,5.3µM,–,·,–,–
O=C(NCc1ccc(F)cc1)c1ccc2c(c1)nc1n2CCCCC1,–,·,–,·,–,–
Nc1ccc(S(=O)(=O)NCc2ccccn2)cc1,–,–,–,·,–,–
CN1CC(c2ccccn2)C2(SC(=S)N(Cc3ccccc3)C2=O)C12C(=O)Nc1ccccc12 (stereo not drawn),22.4µM,?,–,?,?,14.1µM
O=C(c1ccc(-c2ccc([N+](=O)[O-])cc2)o1)N1CCCCCCC1,56.2µM,23.8µM,35.5µM,–,?,39.8µM
O=C(O)CSC1=NC(=Nc2cccc(Cl)c2)C2(CCCCC2)N1c1ccccc1,45µM,–,–,–,?,–
O=C(N/N=C/c1ccsc1)c1ccccn1,–,–,–,·,–,56µM
Cc1c(C(=O)N(C)C)sc2c1c(=O)n(-c1ccccc1C(F)(F)F)c(=O)n2Cc1cccc(F)c1,–,·,–,·,–,–
Cc1ccc(C(=O)OCC(=O)Nc2nc(-c3ccccc3)cs2)cc1NC(=O)c1ccco1,–,–,–,–,–,–
CC(C)c1ccc(NC(=O)C(c2ccc3c(c2)OCO3)N2CCCCC2)cc1 (stereo not drawn),–,–,–,·,–,–
Cc1ccc(NC(=O)COC(=O)CCC(=O)c2cccs2)cc1,–,–,–,–,–,–
COc1ccccc1Cn1ccn(Cc2ccc(C)cc2)c(=O)c1=O,?,·,–,·,–,?
CC1(C)CC2(C)CC(=O)C1C(C(=O)O)C2C(=O)O (stereo not drawn),·,–,·,·,·,·
O=C(O)CSC1=NS(=O)(=O)c2ccccc21,18µM,·,?,·,?,·
C=CCn1c(Cc2c[nH]c3ccccc23)n[nH]c1=S,8.9µM,–,–,–,–,–
COc1cccc(/C=C2/C(=O)NN(c3ccc(C)c(C)c3)C2=O)c1,–,5.97µM,79.4µM,–,–,–
COc1ccc(N=Nc2cc(C)ccc2O)cc1,25.1µM,–,–,?,14.1µM,8.91µM
SMILES,JMJD2A Tudor,PLK1 PBD block,VDR inh,L3MBTL1 inh,HP1b chromo inh,BAZ2B block
CCS(=O)(=O)N1CCN(C(C)CCc2ccccc2)CC1 (stereo not drawn),8.9µM,–,–,–,?,?
Fc1ccc(CN2CCCCCCC2)c(F)c1,3.16µM,–,–,–,?,50.1µM
CC1(C)Cc2cccc(OCC(O)CNCc3ccccn3)c2O1 (stereo not drawn),89µM,–,–,–,–,?
O=C(c1ccc([N+](=O)[O-])cc1)N1CCSC1c1ccccc1 (stereo not drawn),–,–,–,–,–,–
Cc1ccc(C(=O)Nc2ccc(O)cc2C(=O)O)cc1C,?,–,–,·,–,79µM
O=C(O)c1ccc(NS(=O)(=O)c2cccc(C(=O)Nc3cccc(C(=O)O)c3)c2)cc1,–,–,–,·,–,–
CCOc1ccc(/C=C(\C#N)C(=O)Nc2sc3c(c2C(=O)OC)C(C(=O)OC)CC3)cc1OC (stereo not drawn),56µM,·,20µM,·,?,50µM
CCc1ccc(OCc2ccccc2C(=O)Nc2ccc3nc(C)cc(N)c3c2)cc1,·,·,–,·,·,·
CC(CNC(=O)CN1C(=O)COc2ccc(S(=O)(=O)N3CCCCCC3)cc21)c1ccccc1 (stereo not drawn),–,·,–,·,–,?
Cc1ccc2nc(Nc3cccc(C(F)(F)F)c3)c3nnnn3c2c1,–,·,–,·,–,–
Cc1ccc(-c2[nH]c3cc(C(=O)NCCCn4ccnc4)ccc3c(=O)c2O)cc1,–,–,–,·,–,56µM
O=C(O)COc1cccc(/C=C2/SC(=S)N(Cc3ccccc3)C2=O)c1,50.1µM,23.8µM,79.4µM,·,–,?
OC1Cc2ccccc2C1Nc1cccc(C(F)(F)F)c1 (stereo not drawn),–,–,–,·,–,·

# Compound activity deposited in PubChem BioAssay by National Center for Advancing Translational Sciences (NCATS).
